# Records with an inconclusive call do not appear. A call without a number means that no potency is given here. Values without a mark were called inactive. The source made the active and inactive calls. The call rests on the fitted dose curve; in most records, active means well fitted curve in the direction sought with a large enough effect; inconclusive means small, poorly fitted or top-dose-only effect, or another doubt; inactive means no such curve, though single readings can be large; an effect the other way counts as inactive or inconclusive.
# Tests used:
# [1] = test system: PA-1; experiment: Primary qHTS to identify gynecologic anti-cancer compounds using libraries of approved drugs and bioactive compounds (AID 1345084); conditions: Gynecologic cancer cell panel viability, ATPlite luminescence, 48 h; series mostly up to 57.5 µM; further: nearly all actives have a fitted effect of over 55% in size
# Outline: (§1)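 Cytotoxicity screen measuring ATP content by luciferase luminescence. Each compound is applied at five concentrations for 48 h at 37 C with 5% CO2.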
# [2] = test system: Tov-21-G; experiment: as above; conditions: Gynecologic cancer cell panel viability, ATPlite luminescence, 48 h; series mostly up to 57.5 µM
# Outline: as §1
# [3] = test system: Tov112D; experiment: as above; conditions: Gynecologic cancer cell panel viability, ATPlite luminescence, 48 h; series mostly up to 57.5 µM
# Outline: as §1
# [4] = test system: SKOV3; experiment: as above; conditions: Gynecologic cancer cell panel viability, ATPlite luminescence, 48 h; series mostly up to 57.5 µM
# Outline: as §1
# [5] = qHTS assay to identify inhibitors of the type 1 interferon - major histocompatibility complex class I in skeletal muscle: Counter screen cell viability and HiBit confirmation (AID 1347412); conditions: iHSKM muscle cells + IFN-b, HiBiT or CellTiter-Glo, 24 h; HiBiT; further: nearly all actives have a fitted effect of over 60% in size
# Outline: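 After 24 h with human IFN-beta (4 ng/ml) and compound titrations (top 46 uM final, 1:3, 12 points), HLA-B HiBit myoblasts were lysed for either Nano-Glo HiBiT luminescence or CellTiter Glo viability on paired plates.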
# Potency means the concentration at half of the fitted maximal effect.
smiles,measurement,setting,value
NC(=O)c1nc(Nc2ccccc2)sc1NC(=O)C1CCCCC1,Potency,[1],inactive
same,Potency,[2],inactive
same,Potency,[3],inactive
COc1ccc2nccc(C(=O)CC[C@@H]3CCN(CC#Cc4cc(F)cc(F)c4F)C[C@@H]3C(=O)O)c2c1,Potency,[1],inactive
same,Potency,[2],inactive
same,Potency,[3],inactive
Nc1c(S(=O)(=O)c2ccccc2)c2nc3ccccc3nc2n1-c1ccc(F)cc1,Potency,[1],inactive
same,Potency,[2],inactive
same,Potency,[3],inactive
CN(C)C(=O)Nc1cccc(-c2ccc(N(C)C)cc2)c1,Potency,[1],inactive
same,Potency,[2],inactive
same,Potency,[3],inactive
CC1(C)CC[C@]2(C(=O)O)CC[C@]3(C)C(=CCC4[C@@]5(C)C[C@@H](O)[C@H](O)[C@@](C)(CO)C5CC[C@]43C)[C@@H]2[C@@H]1O (some centres not stated),Potency,[1],inactive
same,Potency,[2],inactive
same,Potency,[3],inactive
COc1ccc(-c2c(C)nn3c(NCCN4CCOCC4)cc(C)nc23)cc1OC,Potency,[1],inactive
same,Potency,[2],inactive
same,Potency,[3],inactive
CN(CC1COCCO1)S(=O)(=O)Nc1ccc2ccc3ncc(-c4cnn(C)c4)cc3c(=O)c2c1 (configuration not stated),Potency,[4],15.8 µM (active)
COc1cccc(-c2cc(F)ccc2C2Cc3nc(N)nc(C)c3C(=O)N2)n1 (configuration not stated),Potency,[5],0.0222 µM (active)
O=C1C(Cc2ccc(O)cc2)N2C(=O)CCN(C(=O)NCc3ccccc3)C2CN1Cc1cccc2ccccc12 (configuration not stated),Potency,[4],20 µM (active)
same,Potency,[2],7.94 µM (active)
C=C(C)C(=O)O[C@H]1[C@H]2C(=C)C(=O)O[C@@H]2C[C@@H](C)[C@@H]2O[C@@H]2C(=O)[C@](C)(O)[C@@H]1OC(=O)C(=C)C,Potency,[4],10 µM (active)
COc1cc(CCC2=NN=C(NC(=O)c3ccc(N4C[C@@H](C)N[C@@H](C)C4)cc3)C2)cc(OC)c1,Potency,[4],12.6 µM (active)
same,Potency,[2],22.4 µM (active)
Cn1ncc(Cl)c1-c1cc(C(=O)N[C@H](CN)Cc2ccc(F)c(F)c2)oc1Cl,Potency,[4],4.47 µM (active)
same,Potency,[2],0.708 µM (active)
CNc1ccc([N+](=O)[O-])c(Nc2ccc3[nH]ncc3c2)n1,Potency,[4],inactive
O=C(Nc1ccc(-n2nc(C(F)(F)F)cc2C(F)(F)F)cc1)c1ccncc1F,Potency,[4],inactive
same,Potency,[2],inactive
same,Potency,[3],inactive
C=C1CC[C@@H]2[C@](C)(CO)[C@H](O)CC[C@@]2(C)[C@@H]1C/C=C1/C(=O)OCC1O (some centres not stated),Potency,[4],inactive
CCCCNc1ncc(C(=O)NCc2ccc(-n3ccnc3)cc2)c(NC2CCC(O)CC2)n1 (configuration not stated),Potency,[4],inactive
COc1cc(O)c2c(c1)C1OC1C[C@H](O)[C@H](O)C(=O)/C=C\C[C@H](C)OC2=O (some centres not stated),Potency,[4],inactive
same,Potency,[2],17.8 µM (active)
Clc1ccc(Nc2nc3ccccc3c3nc(C4CCCCC4)[nH]c23)cc1Cl,Potency,[4],inactive
same,Potency,[2],inactive
same,Potency,[3],inactive
COc1cc2c(Nc3cc(F)c(Cl)c(Cl)c3)ncnc2cc1OCC1CCCN(C)CCC1,Potency,[4],17.8 µM (active)
COC1=CC(=O)O/C1=C(/OC)[C@@H]1O[C@H]1c1ccccc1,Potency,[4],inactive
same,Potency,[2],inactive
same,Potency,[3],inactive
COc1ccc(-c2ccccc2)cc1NS(=O)(=O)c1cc(Cl)cc(Cl)c1O,Potency,[4],inactive
CC(C)=C1C[C@@]2(C)C(=CC1=O)CC[C@@H](OC(=O)/C(C)=C/CO)[C@@H]2C,Potency,[4],11.2 µM (active)
same,Potency,[2],inactive
same,Potency,[3],inactive
C=C1CC[C@@H]2[C@](C)(CO)[C@H](O)CC[C@@]2(C)[C@@H]1CC(=O)C1=CCOC1=O,Potency,[4],inactive
N#CSc1cc(SC#N)c(N)nc1N,"activity change, negative = cytotoxicity",[4],-0.394% [at 11.6 µM]
same,"activity change, negative = cytotoxicity",[2],-3.87% [at 11.6 µM]
O=C(NC1(c2ccccc2)CC1)c1c(CN2CCC(N3CCCCC3)CC2)c(-c2cccc(C(F)(F)F)c2)nc2cc(Br)ccc12,Potency,[4],inactive
same,Potency,[2],inactive
same,Potency,[3],inactive
Nc1nccc(-c2c(-c3ccc(F)cc3)ncn2C2CCCCC2)n1,Potency,[4],inactive
Nc1nc(Nc2ccc3c(c2)CCC(N2CCCC2)CC3)nn1-c1cc2c(nn1)-c1ccccc1CCC2 (configuration not stated),Potency,[4],7.08 µM (active)
same,Potency,[2],22.4 µM (active)
CC(C)(C)c1ccc(NC(=O)N2CCN(c3ncccc3Cl)CC2)cc1,Potency,[4],22.4 µM (active)
same,Potency,[2],inactive
same,Potency,[3],inactive
C=C1C(=O)O[C@@H]2C3=C(C)CCC[C@]3(C)CC[C@@]12O,Potency,[4],inactive
COC(=O)CC(O)CC(O)/C=C/c1c(C)ccc2c1C(OC(C)=O)CC(C)C2 (configuration not stated),Potency,[4],inactive
same,Potency,[2],inactive
CC(C)NCCCn1c(Sc2cc3c(cc2I)OCO3)nc2c(N)ncnc21,Potency,[4],2 µM (active)
same,Potency,[2],0.501 µM (active)
same,Potency,[3],0.891 µM (active)
CC(=O)O[C@H]1CC(C)(C)CC2[C@]13CO[C@@]21CCC2[C@@]4(C)CC[C@H](O[C@@H]5OC[C@H](O[C@@H]6O[C@H](CO)[C@@H](O)[C@H](O)[C@H]6O[C@@H]6OC[C@@H](O)[C@H](O)[C@H]6O)[C@H](O)[C@H]5O[C@@H]5O[C@H](CO)[C@@H](O)[C@H](O)[C@H]5O)[C@@](C)(CO)C4CC[C@@]2(C)[C@]1(C)C[C@H]3O (some centres not stated),"activity change, negative = cytotoxicity",[4],-11.7% [at 11.6 µM]
COc1ccc(CN2CCN(C(=O)CCNC(=O)c3ccc(C(C)(C)C)cc3)CC2)cc1,Potency,[4],inactive
same,Potency,[2],inactive
same,Potency,[3],inactive
COC1C(O)C(OC2CCC3(C)C(CCC45CCC6C7(COC(=O)C7)OC4(O)C6(C)CCC35)C2)OC(C)C1OC1OC(CO)C(OC2OC(CO)C(O)C(O)C2O)C(O)C1O (configuration not stated),"activity change, negative = cytotoxicity",[4],-3.24% [at 11.6 µM]
C=C[C@@]12COC(=O)C(=C)[C@@H]1[C@@H](O)[C@H](C(=C)C(=O)OC)[C@@H](O)C2,Potency,[4],inactive
C[C@@H]1CCCN1CCc1cc2cc(-c3ccc(C#N)cc3)ccc2o1,Potency,[4],inactive
same,Potency,[2],inactive
same,Potency,[3],inactive
c1ccc(-c2cnn3cc(-c4ccc(OCCN5CCOCC5)cc4)cnc23)cc1,Potency,[4],15.8 µM (active)
same,Potency,[2],inactive
C=CC(=O)Nc1cccc(Nc2nc(Nc3ccc(NC4CN(CCF)C4)cc3OC)ncc2C(F)(F)F)c1,Potency,[4],12.6 µM (active)
C/C=C(/C)C(=O)OC1CC(C)(C)CC2C3=CCC4C5(C)CCC(O[C@@H]6O[C@H](C(=O)O)[C@@H](O)[C@H](O)[C@H]6O[C@@H]6O[C@H](CO)[C@H](O)[C@H](O[C@@H]7OC[C@H](O)[C@H](O)[C@H]7O[C@@H]7O[C@H](CO)[C@@H](O)[C@H](O)[C@H]7O)[C@H]6O)C(C)(C)C5CCC4(C)C3(C)C(O)C(O)C12CO (some centres not stated),"activity change, negative = cytotoxicity",[4],-5.71% [at 6.55 µM]

# From PubChem BioAssay (NCATS)
